CYP2C9 activ: CYP2C9 (human) activation | AID 1024 | recombinant CYP2C9, luciferin-H conversion, luminescence; hits give high values; factor 1 = untreated enzyme, 0 = blocked | actives 1.4% (n = 96,000) | activation factor at 5 µM | P11712;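 active means activation factor of 2 or more for CYP2C9 at a 5 µM dose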
Target sequence (P11712 whole entry, looked up): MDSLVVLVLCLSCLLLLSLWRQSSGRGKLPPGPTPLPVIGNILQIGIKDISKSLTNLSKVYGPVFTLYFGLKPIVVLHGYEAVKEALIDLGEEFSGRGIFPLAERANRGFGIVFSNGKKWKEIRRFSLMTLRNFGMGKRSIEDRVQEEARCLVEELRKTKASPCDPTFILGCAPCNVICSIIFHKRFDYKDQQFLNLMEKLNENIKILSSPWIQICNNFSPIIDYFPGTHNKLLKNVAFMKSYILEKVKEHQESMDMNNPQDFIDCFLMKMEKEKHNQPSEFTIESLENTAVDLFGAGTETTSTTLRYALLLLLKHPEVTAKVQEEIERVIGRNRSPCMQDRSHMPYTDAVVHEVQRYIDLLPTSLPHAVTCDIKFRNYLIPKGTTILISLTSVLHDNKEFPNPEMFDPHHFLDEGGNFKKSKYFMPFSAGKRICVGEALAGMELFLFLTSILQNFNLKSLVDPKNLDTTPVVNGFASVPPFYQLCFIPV
Cav32 inh: human Cav3.2 channel inhibition, primary screen. O95180. Cav3.2-expressing cells, Fluo-4 calcium fluorescence FDSS; hits give low values. B-score at 10 µM. actives 4% (n = 100,000);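 active means single-dose well whose peak fluorescence ratio is a statistical outlier from its plate by either plate-standardised score or position-corrected B-score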
CYP2C9 inh: blocks human cytochrome P450 2C9 | inhibition, % at 5 µM | actives 20% (n = 96,000) | CYP2C9 Supersomes, luciferin-H conversion, luminescence;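 active means blocking of liver enzyme CYP2C9 beyond about 50% at 5 µM, limit read from the data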
CYP2C19 inh: inhibitors of human CYP2C19. P33261. CYP2C19 Supersomes, luciferin-H EGE luminescence, 30 min. inhibition, % at 5 µM. actives 21% (n = 96,000);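 active means CYP2C19 inhibition above a set limit at 5 µM in the primary screen, cut at about 50% in these data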
CYP2C19 activ: increases human CYP2C19 enzyme activity. P33261. recombinant CYP2C19, luciferin-H EGE luminescence; hits give high values; 0 = fully inhibited enzyme, 1 = untreated enzyme. activation factor at 5 µM. 96,000 tested, under 10 active. AID 1025;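 active means activation factor of at least 2 at 5 µM in the primary screen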
Of the large screens only hits and unclear results are named; the others gave an inactive call. Most compounds without a hit are left out; they make up all but 27% or so of the library.

COc1ccc(NS(=O)(=O)c2ccc3c(c2)CCC(=O)N3)c(OC)c1	none
Cc1ccc(CS(=O)(=O)CCC(=O)NCCCN2CCCC2=O)cc1	none
CC(C)(C)n1nnnc1CN(Cc1ccco1)Cc1cc2cc3c(cc2[nH]c1=O)OCO3	none
CCNS(=O)(=O)c1cc(Br)ccc1OC	none
CCCCC(=O)N(c1ccc(OCC)cc1)C1C=CS(=O)(=O)C1 (centres undefined)	none
CC(C)(C)c1csc(SCC(=O)Nc2ccc(Cl)cn2)n1	none (no result: CYP2C9 activ, CYP2C9 inh, CYP2C19 inh, CYP2C19 activ)
COc1ccccc1-n1nnnc1SCC(=O)NC1CCCC1	CYP2C9 activ 2.3
Cc1ccc(NC(=O)CCC(=O)NNC(=O)C(c2ccccc2)c2ccccc2)c(C)c1	none
CCn1c(SCC(=O)NCc2ccco2)nnc1-c1cccs1	none
CCC(C(=O)N1CCN(c2cccc(Cl)c2)CC1)c1ccccc1 (centres undefined)	Cav32 inh -5.3, CYP2C9 inh 100, CYP2C19 inh 95
O=C(CSc1nnc(NCc2ccccc2)s1)c1ccco1	CYP2C9 inh 81, CYP2C19 inh 62 (no result: Cav32 inh)
O=C(CSc1nc2cccnc2n1Cc1ccccc1)NCc1ccco1	CYP2C19 inh 58.5
Cc1nc2ncnn2c(C)c1Cc1ccccc1Cl	CYP2C19 inh 87
COC(=O)c1cc2c(=O)n3ccccc3nc2n(C)c1=N	none (no result: Cav32 inh)
CCOC(=O)C1CN(S(=O)(=O)c2ccc(OC)cc2)c2cc(CC(=O)OC)ccc2O1 (centres undefined)	CYP2C19 inh 93
CCc1ccccc1NC(=O)CSc1nc2n[nH]c(C)c2c(=N)n1-c1cccc(OC)c1	none (no result: CYP2C9 activ, CYP2C9 inh, CYP2C19 inh, CYP2C19 activ)
COc1ccc(N(C(=O)c2cccc(OC)c2OC)C2C=CS(=O)(=O)C2)c(OC)c1 (centres undefined)	none
O=C(CSc1nnc(Cn2c(=O)sc3ccccc32)n1-c1ccccc1)N1CCCC1	none (no result: CYP2C9 activ, CYP2C9 inh, CYP2C19 inh, CYP2C19 activ)
O=C(c1cc(-c2ccccc2Cl)on1)N1CCN(C(=O)c2ccco2)CC1	CYP2C9 activ 2.2
NS(=O)(=O)c1ccc(NC(=O)Cn2ncc3c2-c2ccccc2OC3)cc1	none
Cc1nn(-c2ccccc2)c(Cl)c1/C=N/NC(=O)c1ccco1	none
CCOc1cc(Cl)c(S(=O)(=O)NCc2ccccn2)cc1Cl	none
c1coc(C2Nc3ccccc3-c3nc4ccccc4n32)c1 (centres undefined)	CYP2C9 inh 91.2, CYP2C19 inh 79.8
O=C(NCc1ccco1)c1cnn2c(C(F)(F)F)cc(-c3cccs3)nc12	CYP2C9 inh 50.7 (no result: Cav32 inh)
Cc1c(CN(C)C(=O)c2ccc(Br)o2)cnn1C	none (no result: CYP2C9 activ, CYP2C9 inh, CYP2C19 inh, CYP2C19 activ)
CCC(=O)NCCc1nc2ccccc2[nH]1	none
CCCS(=O)(=O)n1nc(-c2ccc(C)cc2)cc1N	CYP2C9 inh 67, CYP2C19 inh 91
CCOC(=O)c1c(N)ssc1=S	CYP2C9 inh 66
O=S(=O)(c1cccc(Cl)c1)N1CCCC1	none
Cc1ccc2[nH]c(=O)c(CN(CCO)Cc3nnnn3CCc3ccccc3)cc2c1	CYP2C19 inh 70.8
CC(=O)NS(=O)(=O)c1cccnc1Nc1ccc(Cl)cc1	CYP2C9 inh 85
CC1CCN(C(=O)C2CCN(CCCc3ccccc3)CC2)CC1	Cav32 inh -4.45
Cc1ccc(-c2nnc(SCC(=O)Nc3sc(C)c(C)c3C#N)n2C)cc1	none (no result: CYP2C9 activ, CYP2C9 inh, CYP2C19 inh, CYP2C19 activ)
CCCCCCNCc1ccc(Br)cc1	CYP2C19 inh 75
Cc1ccc(NC(=O)CN2CCCN(S(=O)(=O)c3ccc(Br)s3)CC2)cc1	CYP2C19 inh 91
CCSc1nnc(NC(=O)c2cccs2)s1	none
O=C(Nc1ccc(Cl)c(C(F)(F)F)c1)C1CCCN(S(=O)(=O)c2cnc[nH]2)C1 (centres undefined)	CYP2C9 inh 94, CYP2C19 inh 93
COc1ccccc1CNC(=O)c1ccccc1NS(C)(=O)=O	CYP2C9 inh 74.9
Oc1ccccc1C1=Nc2nc3ccccc3n2C(c2ccccc2)C1 (centres undefined)	Cav32 inh -7.82, CYP2C9 inh 98.7, CYP2C19 inh 92.4
CC(C)N(C(=O)C(=O)c1cccn1-c1ccccc1C#N)C(C)C	CYP2C19 inh 54
CN(C)/C=N/c1c(C#N)nnn1Cc1ccccc1	CYP2C19 inh 67
O=C(C1CC1)N1CCC(C(O)(c2ccccc2)c2ccccc2)CC1	CYP2C9 inh 61, CYP2C19 inh 90
Cc1ccc(N=C(c2cccs2)N2CCOCC2)cc1	CYP2C19 inh 73
CCOC(=O)c1c(-c2ccc(C)o2)csc1NC(=O)CSc1ncn[nH]1	CYP2C9 inh 85, CYP2C19 inh 61
O=C(Nc1ccc2c(c1)OCCO2)c1ccc(S(=O)(=O)N2CCCCC2)cc1	CYP2C9 inh 70
COc1ccc(CNC(=O)c2ccc(C)o2)cc1	none (no result: CYP2C9 activ, CYP2C9 inh, CYP2C19 inh, CYP2C19 activ)
CCN(CCCNC(=O)CCn1c(=O)[nH]c2ccccc2c1=O)c1ccccc1	CYP2C19 inh 62.4
O=C(Oc1ccc2c(=O)c(Oc3ccc4ccccc4c3)coc2c1)c1ccco1	none
Cc1cc(=O)[nH]c(SCC(=O)c2ccccc2)c1C#N	CYP2C9 inh 85.4
COc1ccc(C2CC(c3ccccc3)Nc3nc(N)nn32)cc1 (centres undefined)	none
COc1ccc(S(=O)(=O)N2CCC(=O)N2)cc1	none
Cc1nn(C)c(C)c1NC(=O)CCCSc1nc(-c2ccco2)cc(C(F)(F)F)n1	none (no result: CYP2C9 activ, CYP2C9 inh, CYP2C19 inh, CYP2C19 activ)
CCOc1ccc(NC(=O)CSc2nnc(Cn3c(=O)sc4ccccc43)n2C)cc1	none (no result: CYP2C9 activ, CYP2C9 inh, CYP2C19 inh, CYP2C19 activ)
COc1ccc(CCNC(=O)CCC(=O)N2CCN(S(=O)(=O)c3ccccc3)CC2)cc1OC	none
Cc1ccnc(NS(=O)(=O)c2ccc(NC(=O)C3CCCCC3)cc2)n1	none
Cc1cc(NC(=O)CSc2nc(CC(C)(C)C)nc3c2c(=O)n(C)c(=O)n3C)no1	CYP2C9 inh 63.0
CCCOc1cccc(C2/C(=C(/O)c3ccncc3)C(=O)C(=O)N2CCCN(C)C)c1 (centres undefined)	none (no result: Cav32 inh)
COc1ccc(-n2nnnc2SCC(=O)Nc2nnc(C)s2)cc1OC	none (no result: Cav32 inh)
CCN(CC)C(=O)CNC(=O)Cc1ccc(Cl)cc1	none
Cc1n[nH]c(C)c1S(=O)(=O)N1CCc2ccccc21	CYP2C19 inh 61
CCCCN(C)CCn1c(=S)[nH]c2ccc(N3CCOCC3)cc2c1=O	none
COC(=O)CSc1nc2c(c(-c3ccco3)c1C#N)CCCC2	none
O=[N+]([O-])c1cccc(C2=NC(c3ccccc3)CO2)c1 (centres undefined)	none (no result: CYP2C9 activ, CYP2C9 inh, CYP2C19 inh, CYP2C19 activ)
CCC(=NCCN1CCNCC1)C1=C(O)CC(C)(C)CC1=O	none
c1ccc(-c2csc(Nc3cccnc3)n2)nc1	CYP2C9 inh 68.3, CYP2C19 inh 67.3
Cc1cc2c(n1-c1ccc(Br)cc1)CC(C)(C)CC2=O	CYP2C19 inh 67 (no result: Cav32 inh)
CCc1ccc2[nH]c(=O)c(C(c3nnnn3CC3CCCO3)N3CCCc4ccccc43)cc2c1 (centres undefined)	none
